Screens (PubChem BioAssay)
p53null 32C tox = p53 null cell cytotoxicity, permissive temperature | 55,000 compounds, 0.62% hits | H1299-neo p53 null cells, ATP luminescence, 24 h, 32C | Potency, µM (top dose mostly 46.1 µM), for the others: at the top dose activity change, negative = cytotoxicity, usual class: cytotoxic | AID 903;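 further: potency means the concentration at half of the fitted maximal effect; 0% = DMSO only and -100% = full killing by 100 µM tamoxifen; nearly all actives have a fitted effect of over 55% in size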
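Cytotoxicity: H1299-neo (no p53), 32C, 24 h treatment. Concentrations up to 46 uM. Readout cellular ATP, luminescence. Normalization to DMSO basal and tamoxifen 100 uM maximal kill.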
pS6 MEF inh = inhibitors of mTORC1 signaling in Tsc2-/- p53-/- MEF cells; Potency, µM (doses to about 38.3 µM), for inactives: at the highest dose activity change, negative = inhibition, usual class: inhibitors; Tsc2-/- p53-/- MEF, phospho-rpS6 immunofluorescence/PI, 24 h; 44,000 compounds, 0.78% hits;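 further: potency means the concentration at half of the fitted maximal effect; plate controls were DMSO for no effect and rapamycin for full effect; nearly all actives have a fitted effect of over 50% in size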
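Read-out: phospho-S6 Alexa-488 intensity over PI intensity per well, scored as % active cells using thresholds from rapamycin (7.5 nM) and DMSO controls. Tsc2-/-, p53-/- MEFs exposed to compound for 24 h; PI cell count recorded as viability.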
S16 F2sN tox = S16 Schwann cell cytotoxicity; 43,000 compounds, 0.48% hits; AID 1508642; S16 Pmp22-F2sN Schwann cells viability, CellTiter-Glo, 24 h; Potency, µM (highest dose often 57.5 µM), for the others: top-dose activity change, negative = cytotoxicity, hits mostly cytotoxic; further: potency means the concentration at half of the fitted maximal effect; on the % scale 0 is the no-effect control and ±100 the full control effect; nearly all actives have a fitted effect of over 65% in size
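Used to flag compounds lowering reporter output through toxicity, this quantitative HTS measures ATP-based CellTiter-Glo luminescence in S16 Pmp22-F2sN Schwann cells after 24 h compound exposure at 37C.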
p53null 39C tox = selectivity test: cytotoxicity in p53 null cells, nonpermissive temperature; H1299 p53-null (neo) cells, 39C, ATPlite viability, 24 h; Potency, µM (titrated, usually from 46.1 µM), for the others: at the top dose activity, negative = cell killing, usual class: cytotoxic; 55,000 compounds, 0.97% hits; AID 904;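 further: potency means the concentration at half of the fitted maximal effect; 0% = DMSO only and -100% = full killing by 100 µM tamoxifen; nearly all actives have a fitted effect of over 50% in size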
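Following overnight plating at 37C (600 cells/well), H1299-neo or H1299-p53A138V cells are dosed up to 46 uM. Incubation lasts 24 hr at 39C before ATP detection.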
OvCa metastasis = inhibitors of ovarian cancer cell adhesion and invasion in omental model. SKOV3ip1-GFP adhesion/invasion on 3D omental model, fluorescence. Potency, µM (series often up to 45.8 µM), inactives show at the top dose activity change, negative = inhibition, usual class: inhibitors. 46,000 compounds, 0.1% hits;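 further: potency means the concentration at half of the fitted maximal effect; plate controls were DMSO wells for no effect and tomatine positive control wells for full effect; nearly all actives have a fitted effect of over 65% in size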
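qHTS, 4-pt dose (0.36-46 umol/L); SKOV3ip1-GFP, 1,200 cells/well, no FBS; primary omental fibroblast/mesothelial co-culture 48 h pre-grown; 2 h RT + 16 h 37 C; PBS wash, 4% PFA; GFP count 488/509 nm.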
PMP22 txn prim = modulates PMP22 transcription in S16 Schwann cells | S16 Pmp22-F2sN Schwann cells, FLuc/NLuc coincidence luminescence, 24 h | Potency, µM (top dose mostly 57.5 µM), without a hit: at the highest dose activity change, negative = inhibition, actives largely listed as inhibitors | 43,000 compounds, 2% hits | AID 1508649; active means clear falling dose curves in both reporters; inconclusive means both reporters move, but less clearly or upward; inactive means either reporter flat; the % is the NLuc reporter signal; further: potency means the concentration at half of the fitted maximal effect; on the % scale 0 is the no-effect control and ±100 the full control effect
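S16(c9) Schwann cells with FLuc/NLuc coincidence reporter in the Pmp22 3' UTR; compounds pin-transferred, 24 h at 37C. Dual-luciferase read: FLuc first, then NLuc after Stop&Glo, each 10 min at room temperature.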
NLuc sat counter = counter-screen for PMP22 expression modulators: NanoLuc inhibition, saturating substrate | Secreted NLuc enzyme (filtered S16 cell medium), Nano-Glo luminescence | 690 compounds, 4% hits | Potency, µM (titrated, usually from 57.5 µM), inactives show top-dose activity change, negative = inhibition, hits mostly inhibitors | shares compounds with PMP22 txn prim; further: potency means the concentration at half of the fitted maximal effect; on the % scale 0 is the no-effect control and ±100 the full control effect
NLuc Km counter = inhibits NanoLuc under Km conditions, PMP22 counter-screen; shares compounds with PMP22 txn prim; secreted NLuc enzyme, coelenterazine luminescence, Km conditions; Potency, µM (highest dose often 57.5 µM), inactives show at the top dose activity change, negative = inhibition, most hits filed as inhibitors; 690 compounds, 5% hits; AID 1508639; further: potency means the concentration at half of the fitted maximal effect; on the % scale 0 is the no-effect control and ±100 the full control effect
FLuc counter = counter-screen for PMP22 expression modulators: firefly luciferase inhibition | 690 tested, under 10 active | shares compounds with PMP22 txn prim | Potency, µM (top dose mostly 57.5 µM), inactives show at the top dose activity, negative = inhibition, most hits filed as inhibitors | purified P. pyralis FLuc, luminescence, 10 min; further: % of control where 0% means no effect
Target sequence (P08659 whole entry, looked up): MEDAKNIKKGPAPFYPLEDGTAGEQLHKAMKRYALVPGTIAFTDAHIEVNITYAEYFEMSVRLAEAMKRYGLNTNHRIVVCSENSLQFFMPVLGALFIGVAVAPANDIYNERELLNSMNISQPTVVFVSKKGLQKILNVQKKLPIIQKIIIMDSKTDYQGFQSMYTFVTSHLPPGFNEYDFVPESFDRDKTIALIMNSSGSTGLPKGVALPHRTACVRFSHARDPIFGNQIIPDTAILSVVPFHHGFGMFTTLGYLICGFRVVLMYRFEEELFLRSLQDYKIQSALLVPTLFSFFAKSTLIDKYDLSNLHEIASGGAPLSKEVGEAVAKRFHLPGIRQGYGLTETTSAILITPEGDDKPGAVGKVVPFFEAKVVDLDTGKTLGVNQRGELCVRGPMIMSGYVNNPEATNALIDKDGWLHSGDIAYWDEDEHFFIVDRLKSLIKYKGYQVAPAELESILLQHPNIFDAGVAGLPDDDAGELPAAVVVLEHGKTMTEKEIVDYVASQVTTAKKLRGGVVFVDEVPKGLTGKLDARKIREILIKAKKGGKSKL
S16 viab conf = confirmation of cytotoxicity in S16 Pmp22-F2sN Schwann cells (luciferase reporters placed in the Pmp22 gene) | shares compounds with PMP22 txn prim | S16 Schwann cells viability, CellTiter-Glo ATP luminescence, 24 h | Potency, µM (highest dose often 57.5 µM), for the others: at the top dose activity change, negative = viability loss, actives largely listed as cytotoxic | 690 compounds, 7% hits; further: potency means the concentration at half of the fitted maximal effect; on the % scale 0 is the no-effect control and ±100 the full control effect
PMP22 txn conf = PMP22 transcription modulation, confirmatory; shares compounds with PMP22 txn prim; Potency, µM (doses to about 57.5 µM), without a hit: at the top dose activity change, negative = inhibition, hits mostly inhibitors; S16 Schwann cells Pmp22-F2sN, dual luciferase, 24 h; 690 compounds, 22% hits; AID 1508646; active means clear falling dose curves in both reporters; inconclusive means both reporters move, but less clearly or upward; inactive means either reporter flat; the % is the FLuc reporter signal; further: potency means the concentration at half of the fitted maximal effect
PMP22 HiBiT cnf = rat PMP22 protein level modulation, confirmatory. Potency, µM (doses to about 27.9 µM), for inactives: at the highest dose activity change, negative = inhibition, usual class: inhibitors. AID 1508647. shares compounds with PMP22 txn prim. 95 tested, under 10 active. S16 Schwann cells Pmp22-HiBiT, luminescence, 48 h
Target sequence (P25094 whole entry, looked up): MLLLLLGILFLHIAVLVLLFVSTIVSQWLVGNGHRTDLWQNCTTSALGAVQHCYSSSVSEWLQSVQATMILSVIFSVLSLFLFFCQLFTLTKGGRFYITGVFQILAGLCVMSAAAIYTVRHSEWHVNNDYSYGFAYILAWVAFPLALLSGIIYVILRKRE
Starred values were filed as active, the others as inactive; i = inactive; u = inconclusive; x = not tested or not shown. Rows were chosen to be rich in hits. Some 3.1% of all compounds tested hit in one or more screens of this group. Unless noted, the call rests on the fitted dose curve; in most records, active means well fitted curve in the direction sought with a large enough effect; inconclusive means small, poorly fitted or top-dose-only effect, or another doubt; inactive means no such curve, though single readings can be large; an effect the other way counts as inactive or inconclusive.

SMILES | p53null 32C tox | pS6 MEF inh | S16 F2sN tox | p53null 39C tox | OvCa metastasis | PMP22 txn prim | NLuc sat counter | NLuc Km counter | FLuc counter | S16 viab conf | PMP22 txn conf | others
O=C(CCn1cnnn1)Nc1cc(C(F)(F)F)cc(C(F)(F)F)c1 | -16% | -5% | -5% | -1% | i | 3.9µM* | -10% | 3% | -10% | 1% | u
O=C(NCCCN1CCN(c2cccc(Cl)c2)CC1)c1ccc2nc(Cc3ccccc3)oc2c1 | 60% | -1% | u | u | -21% | u | x | x | x | x | x
Cn1nc(C(=O)NCc2ccc(Cl)cc2)c2c1-c1ccccc1S(=O)(=O)C2 | -2% | 9% | u | -8% | -6% | 15µM* | -9% | -17% | 0% | 2% | u
CC(C)(O)CC(=O)NCCn1ccc2ncnc(Nc3ccc(Oc4cccc(C(F)(F)F)c4)c(Cl)c3)c21 | x | x | x | x | 5% | x | x | x | x | x | x
CN(C)Cc1c(C(=O)NCCOc2ccc(C(=O)NO)cc2)oc2ccccc12 | x | x | x | x | -11% | x | x | x | x | x | x
COc1cc(Cl)c(NS(=O)(=O)c2ccc(-c3coc(C)n3)cc2)c(OC)c1 | 9% | u | -16% | 21% | i | 13µM* | u | u | 0% | u | -13%
CCOCCCn1c(=N)c(C(=O)NC2CCCC2)cc2c(=O)n3cccc(C)c3nc21 | 3% | -6% | -3% | -7% | 17% | u | -5% | 1% | 0% | 24% | u
CNC(=O)c1cc2n(n1)CCCN(Cc1ccc(F)cc1)C2=O | -2% | -17% | 0% | 1% | -13% | 8% | x | x | x | x | x
Cc1cc(C)c(NC(=O)Cn2c(=O)n(Cc3ccco3)c(=O)c3ccc(C(=O)NC4CCCC4)cc32)c(C)c1 | 1% | -7% | 14% | -4% | -7% | 5µM* | -13% | 8% | -17% | 22µM* | 12µM* | PMP22 HiBiT cnf=17%
COc1ccc(-c2cc(C(F)(F)F)nc(S(C)(=O)=O)n2)cc1 | u | 15µM* | u | u | u | 20µM* | -16% | 14µM* | -9% | u | 16µM* | PMP22 HiBiT cnf=4%
Cc1ccc(CN2C(=O)C(O)(c3c(C)[nH]c4ccccc34)c3ccccc32)cc1 (stereo not given) | 30% | u | 5% | 2% | i | 8.2µM* | u | u | 3% | 8% | 17µM* | PMP22 HiBiT cnf=-9%
COc1cccc(NC(=O)c2cc3c(-c4ccc(Cl)cc4)nn(C)c3s2)c1 | 19% | -2% | -18% | 8% | 6% | -9% | x | x | x | x | x
COc1cccc(NC(=O)N(Cc2c[nH]c3ccccc23)C2CCCCCC2)c1 | 5% | -12% | -26% | u | 0% | 20µM* | 15µM* | u | 1% | 14% | u
Cc1ccc(-n2ncc3c(NC4CCCCC4)ncnc32)cc1C | -16% | 10% | 11% | -4% | 29% | -9% | x | x | x | x | x
Clc1cccc(-c2nnnn2Cc2cccnc2)c1Cl | x | x | x | x | -20% | x | x | x | x | x | x
CNC(=O)[C@H](CC1=CN=C2C=CCC=C12)NC(=O)[C@@H](CC(=O)NO)CC(C)C | x | x | x | x | -6% | x | x | x | x | x | x
Cc1cccc(-c2c3c(=O)n(C)c(=O)n(C)c3c3c(C)nc4ccccc4n23)c1 | 7% | -12% | -25% | 3% | 8% | 13µM* | -7% | -15% | 2% | 4% | -53%
Cn1c(=O)n(-c2ccc3c(c2)OCO3)c2nc(-c3ccc(Cl)cc3)nc(C(N)=O)c21 | -2% | -2% | 23% | 0% | i | u | -4% | -1% | 4% | -9% | -27%
O=C(NCCCN1CCN(c2ccc(F)cc2)CC1)Nc1ccccc1Cl | -3% | -9% | -22% | 6% | u | 13µM* | u | 0% | 6% | u | -14%
CCOc1ccc(OCC)c(NC(=O)CN(C)S(=O)(=O)c2ccc3c(c2)CCCC(=O)N3)c1 | 4% | 7% | -4% | -22% | -7% | 20µM* | -4% | -2% | 0% | 4% | -23%
O=C(Nc1ccc(C(=O)N2CCN(c3ccc(F)cc3)CC2)cc1)c1nsc2ccccc12 | 0% | 17% | u | -14% | 14% | -32% | x | x | x | x | x
CCCCNC(=O)c1cccc(-n2c(C)nc3cccnc32)c1 | -3% | 0% | -1% | 16% | 5% | -5% | x | x | x | x | x
COc1ccc(NC(=O)Cn2c(=O)n(-c3cccc(C)c3)c(=O)c3c2c2cc(C)ccc2n3C)cc1Cl | -7% | -3% | 11% | -4% | 0% | 15µM* | -2% | 2% | 2% | 0% | u
COC(=O)c1ccccc1NC(=O)c1oc2ccc3c(c2c1C)C(=O)CC(C)(C)O3 | -6% | 1% | 12% | 4% | i | -18% | x | x | x | x | x
Cc1ccc(NC(=O)N2CCc3cc(S(=O)(=O)N4CCC(C)CC4)ccc32)cc1F | -1% | -2% | 6% | -11% | 0% | 8.9µM* | -5% | 5% | -4% | u | 15µM* | PMP22 HiBiT cnf=3%
